Reference: the supplement of paper PMC10849652
About 7,900 targets were measured; listed, in parts, are those with a hit and a random draw of the rest. About 0.6% of all pairs of compound and target were hits.

Compound: C1CCN(C1)C(=O)NC2=CC=CC(=C2)NC3=NC=C(C(=N3)NCCC4=CN=CN4)Br
Test: log2 fold change, soluble protein after heating vs DMSO (PISA); higher = thermal stabilisation; K562 cells, 10 uM, 30 min; active = over 0.2 and 3.5 SD of the protein, either way, in both replicates (recomputed)
Summary of the method: (§1)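 Soluble protein was defined as the supernatant after 21,000xg for 90 min. It came from K562 cells at 2×10^6 cells/mL given 10 μM compound for 30 min, heated in aliquots for 3 min across 48°C-58°C, pooled, and extracted in PBS with 0.5% NP-40 at 4°C, and was quantified by TMTpro 16plex LC-MS/MS with equalised channel sums. Thermal stability against control samples, from duplicates, is reported as log2 fold change.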

Chain of UniProt Q9HBL8 (Q9HBL8 whole entry, looked up): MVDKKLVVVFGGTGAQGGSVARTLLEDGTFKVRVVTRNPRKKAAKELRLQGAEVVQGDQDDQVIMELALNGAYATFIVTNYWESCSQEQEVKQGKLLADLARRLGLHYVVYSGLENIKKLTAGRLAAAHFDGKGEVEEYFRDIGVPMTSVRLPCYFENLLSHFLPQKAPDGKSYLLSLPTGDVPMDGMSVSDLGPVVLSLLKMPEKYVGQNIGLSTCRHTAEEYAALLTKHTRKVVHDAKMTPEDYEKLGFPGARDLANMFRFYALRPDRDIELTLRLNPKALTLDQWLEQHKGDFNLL
Chain of UniProt Q9H1E3 (Q9H1E3 whole entry, looked up): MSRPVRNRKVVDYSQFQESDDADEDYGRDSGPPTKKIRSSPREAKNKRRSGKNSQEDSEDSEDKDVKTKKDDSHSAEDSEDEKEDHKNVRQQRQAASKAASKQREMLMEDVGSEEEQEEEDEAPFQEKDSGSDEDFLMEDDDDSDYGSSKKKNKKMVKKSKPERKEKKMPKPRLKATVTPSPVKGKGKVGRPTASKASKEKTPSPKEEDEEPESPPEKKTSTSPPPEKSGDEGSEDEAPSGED
Chain of UniProt Q86WQ0 (Q86WQ0 whole entry, looked up): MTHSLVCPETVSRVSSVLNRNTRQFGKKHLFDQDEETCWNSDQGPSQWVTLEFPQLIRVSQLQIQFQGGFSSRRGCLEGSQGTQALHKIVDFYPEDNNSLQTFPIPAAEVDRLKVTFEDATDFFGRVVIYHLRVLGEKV
Chain of UniProt Q12769 (Q12769 whole entry, looked up): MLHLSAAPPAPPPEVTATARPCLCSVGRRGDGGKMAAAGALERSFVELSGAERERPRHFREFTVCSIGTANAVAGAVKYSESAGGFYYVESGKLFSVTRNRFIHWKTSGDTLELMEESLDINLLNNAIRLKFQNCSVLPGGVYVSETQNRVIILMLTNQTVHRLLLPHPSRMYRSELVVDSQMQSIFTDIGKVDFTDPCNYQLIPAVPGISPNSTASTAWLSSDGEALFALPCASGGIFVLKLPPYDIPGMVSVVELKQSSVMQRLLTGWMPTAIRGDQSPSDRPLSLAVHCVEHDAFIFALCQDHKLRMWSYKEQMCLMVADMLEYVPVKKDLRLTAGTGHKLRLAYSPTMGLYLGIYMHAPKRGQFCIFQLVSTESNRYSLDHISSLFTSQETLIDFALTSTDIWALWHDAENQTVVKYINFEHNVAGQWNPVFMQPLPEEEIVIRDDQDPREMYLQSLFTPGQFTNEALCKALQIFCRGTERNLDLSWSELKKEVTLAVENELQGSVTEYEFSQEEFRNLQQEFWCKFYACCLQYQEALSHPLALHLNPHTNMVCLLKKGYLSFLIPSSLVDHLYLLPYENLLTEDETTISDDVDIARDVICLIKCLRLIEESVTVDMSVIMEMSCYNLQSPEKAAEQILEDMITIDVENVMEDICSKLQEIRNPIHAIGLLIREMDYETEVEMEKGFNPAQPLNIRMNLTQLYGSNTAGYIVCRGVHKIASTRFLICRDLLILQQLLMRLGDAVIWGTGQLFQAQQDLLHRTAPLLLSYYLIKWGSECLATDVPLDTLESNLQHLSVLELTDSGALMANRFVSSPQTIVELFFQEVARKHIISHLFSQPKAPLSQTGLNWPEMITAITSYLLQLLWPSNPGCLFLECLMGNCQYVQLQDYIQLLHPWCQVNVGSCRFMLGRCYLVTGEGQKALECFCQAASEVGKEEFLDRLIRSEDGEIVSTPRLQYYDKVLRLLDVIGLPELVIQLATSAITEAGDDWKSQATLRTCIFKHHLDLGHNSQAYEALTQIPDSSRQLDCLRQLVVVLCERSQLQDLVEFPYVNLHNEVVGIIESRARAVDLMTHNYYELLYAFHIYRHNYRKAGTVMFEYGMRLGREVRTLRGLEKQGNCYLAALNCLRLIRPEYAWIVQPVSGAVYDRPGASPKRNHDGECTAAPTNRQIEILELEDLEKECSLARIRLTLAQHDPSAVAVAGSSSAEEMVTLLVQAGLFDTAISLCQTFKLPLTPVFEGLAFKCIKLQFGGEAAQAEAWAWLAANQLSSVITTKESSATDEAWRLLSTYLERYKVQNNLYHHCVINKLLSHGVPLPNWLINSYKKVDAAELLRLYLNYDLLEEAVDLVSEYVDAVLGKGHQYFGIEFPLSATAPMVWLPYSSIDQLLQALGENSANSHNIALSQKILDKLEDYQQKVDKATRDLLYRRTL
Chain of UniProt Q9BSU3 (Q9BSU3 whole entry, looked up): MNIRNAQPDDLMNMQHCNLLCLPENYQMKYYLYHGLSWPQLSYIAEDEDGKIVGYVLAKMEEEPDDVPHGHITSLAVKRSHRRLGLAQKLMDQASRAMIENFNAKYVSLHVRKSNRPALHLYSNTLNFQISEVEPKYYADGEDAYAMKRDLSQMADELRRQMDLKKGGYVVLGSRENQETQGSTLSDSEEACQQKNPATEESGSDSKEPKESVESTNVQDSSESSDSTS
Chain of UniProt Q9Y2I1 (Q9Y2I1 whole entry, looked up): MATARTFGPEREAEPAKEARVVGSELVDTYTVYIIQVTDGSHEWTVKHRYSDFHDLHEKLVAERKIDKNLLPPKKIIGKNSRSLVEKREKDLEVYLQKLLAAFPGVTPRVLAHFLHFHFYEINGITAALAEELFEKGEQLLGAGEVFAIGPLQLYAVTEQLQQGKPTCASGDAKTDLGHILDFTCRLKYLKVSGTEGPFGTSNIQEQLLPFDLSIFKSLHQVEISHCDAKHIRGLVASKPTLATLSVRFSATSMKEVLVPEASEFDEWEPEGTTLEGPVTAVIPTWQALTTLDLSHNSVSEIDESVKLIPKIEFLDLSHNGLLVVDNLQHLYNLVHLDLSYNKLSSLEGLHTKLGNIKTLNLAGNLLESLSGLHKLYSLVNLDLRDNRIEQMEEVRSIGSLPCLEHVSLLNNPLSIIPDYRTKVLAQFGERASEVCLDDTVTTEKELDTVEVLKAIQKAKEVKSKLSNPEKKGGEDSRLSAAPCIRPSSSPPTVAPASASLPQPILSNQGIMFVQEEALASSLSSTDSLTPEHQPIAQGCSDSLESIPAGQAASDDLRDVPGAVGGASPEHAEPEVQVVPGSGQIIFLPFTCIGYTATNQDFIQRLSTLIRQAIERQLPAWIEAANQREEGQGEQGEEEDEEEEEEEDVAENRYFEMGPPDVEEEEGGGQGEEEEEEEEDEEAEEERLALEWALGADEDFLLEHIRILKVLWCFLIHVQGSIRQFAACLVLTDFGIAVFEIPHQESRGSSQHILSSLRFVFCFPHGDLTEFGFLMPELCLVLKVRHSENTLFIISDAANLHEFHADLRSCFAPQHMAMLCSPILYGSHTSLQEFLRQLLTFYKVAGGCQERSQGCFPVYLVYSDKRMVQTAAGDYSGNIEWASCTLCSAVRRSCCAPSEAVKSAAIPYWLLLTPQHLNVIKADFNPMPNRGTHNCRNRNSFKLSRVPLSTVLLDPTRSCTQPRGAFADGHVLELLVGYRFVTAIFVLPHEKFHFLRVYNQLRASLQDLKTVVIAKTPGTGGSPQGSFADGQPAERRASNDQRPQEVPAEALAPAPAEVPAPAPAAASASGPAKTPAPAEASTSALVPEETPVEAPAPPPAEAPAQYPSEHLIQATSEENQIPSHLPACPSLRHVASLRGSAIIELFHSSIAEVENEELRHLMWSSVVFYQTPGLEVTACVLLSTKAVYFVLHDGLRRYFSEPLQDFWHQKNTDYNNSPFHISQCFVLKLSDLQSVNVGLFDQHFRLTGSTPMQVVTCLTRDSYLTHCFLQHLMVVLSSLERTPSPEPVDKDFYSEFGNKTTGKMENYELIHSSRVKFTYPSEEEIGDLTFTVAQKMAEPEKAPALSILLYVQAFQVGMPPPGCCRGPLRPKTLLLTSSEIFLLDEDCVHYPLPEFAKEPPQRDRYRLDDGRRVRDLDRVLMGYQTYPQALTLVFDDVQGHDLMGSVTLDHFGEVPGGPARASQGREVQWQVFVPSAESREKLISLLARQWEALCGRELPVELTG
Chain of UniProt Q9H3P2 (Q9H3P2 whole entry, looked up): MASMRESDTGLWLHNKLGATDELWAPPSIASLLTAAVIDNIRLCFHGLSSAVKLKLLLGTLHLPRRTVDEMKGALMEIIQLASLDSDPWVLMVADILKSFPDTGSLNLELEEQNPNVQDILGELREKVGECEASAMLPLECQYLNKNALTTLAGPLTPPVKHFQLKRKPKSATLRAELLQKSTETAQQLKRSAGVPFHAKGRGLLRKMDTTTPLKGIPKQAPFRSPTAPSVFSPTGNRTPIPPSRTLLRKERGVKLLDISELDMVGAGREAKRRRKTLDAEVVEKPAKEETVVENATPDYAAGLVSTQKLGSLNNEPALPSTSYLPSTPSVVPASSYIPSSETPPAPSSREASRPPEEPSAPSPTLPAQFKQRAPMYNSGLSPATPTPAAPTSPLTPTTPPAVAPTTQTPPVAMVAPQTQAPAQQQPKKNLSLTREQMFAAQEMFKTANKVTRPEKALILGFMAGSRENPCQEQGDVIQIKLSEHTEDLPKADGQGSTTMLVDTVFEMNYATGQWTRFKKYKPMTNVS
Chain of UniProt Q9H081 (Q9H081 whole entry, looked up): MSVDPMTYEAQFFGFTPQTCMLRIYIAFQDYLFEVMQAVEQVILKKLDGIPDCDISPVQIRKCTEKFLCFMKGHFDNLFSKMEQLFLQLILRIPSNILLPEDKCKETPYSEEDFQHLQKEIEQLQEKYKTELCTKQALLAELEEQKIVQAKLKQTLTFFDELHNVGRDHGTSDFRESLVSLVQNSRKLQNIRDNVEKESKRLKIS
Chain of UniProt P49914 (P49914 whole entry, looked up): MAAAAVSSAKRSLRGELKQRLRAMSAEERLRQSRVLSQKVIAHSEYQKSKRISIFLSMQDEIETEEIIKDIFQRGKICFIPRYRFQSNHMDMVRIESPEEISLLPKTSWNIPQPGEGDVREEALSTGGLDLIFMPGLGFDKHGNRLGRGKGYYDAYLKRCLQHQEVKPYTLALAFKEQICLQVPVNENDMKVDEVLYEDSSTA
Chain of UniProt O60361 (O60361 whole entry, looked up): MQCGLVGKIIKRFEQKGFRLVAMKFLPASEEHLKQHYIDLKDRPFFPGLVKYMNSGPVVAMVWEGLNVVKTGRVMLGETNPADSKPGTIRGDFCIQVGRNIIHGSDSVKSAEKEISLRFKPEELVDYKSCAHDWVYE

log2 fold change, inactive:
NDUFB7 (UniProt P17568) 0.037
MRPL50 (UniProt Q8N5N7) -0.084
NOP58 (UniProt Q9Y2X3) -0.156
MRPS31 (UniProt Q92665) 0.003
NME7 (UniProt Q9Y5B8) -0.039
NME2P1 (UniProt O60361) 0.076
OTUD6B (UniProt Q8N6M0) -0.014
NDUFA4 (UniProt O00483) 0.086
NUP160 (UniProt Q12769) -0.085
MTHFS (UniProt P49914) -0.014
NELFB isoform 2 (UniProt Q8WX92) -0.075
NISCH (UniProt Q9Y2I1) 0.039
MRPS16 (UniProt Q9Y3D3) -0.085
NCAPH (UniProt Q15003) -0.004
NELFA (UniProt Q9H3P2) -0.323
MSH3 (UniProt P20585) 0.008
NEU1 (UniProt Q99519) 0.012
NUCKS1 (UniProt Q9H1E3) 0.067
NMRAL1 (UniProt Q9HBL8) -0.055
MTOR (UniProt P42345) 0.065
NAA11 (UniProt Q9BSU3) -0.108
MRPS22 (UniProt P82650) -0.028
NOSIP (UniProt Q9Y314) -0.234
NR2C2AP isoform 2 (UniProt Q86WQ0) -0.089
OSTC (UniProt Q9NRP0) -0.041
MRPS6 (UniProt P82932) -0.039
MKRN2 (UniProt Q9H000) -0.085
OTUD4 (UniProt Q01804) -0.011
MSH2 (UniProt P43246) -0.064
MINK1 (UniProt Q8N4C8) -0.003
MIS12 (UniProt Q9H081) -0.16
NA, A0A096LPI6 0.008
MMS19 isoform 8 (UniProt Q96T76) -0.01

Compound: C1CN(CCC1(CC2=CC=C(C=C2)Cl)N)C3=NC=NC4=C3C=CN4
Test: as above
Summary of the method: as §1

log2 fold change, inactive:
NDUFB7 (UniProt P17568) 0.041
MRPL50 (UniProt Q8N5N7) -0.073
NOP58 (UniProt Q9Y2X3) -0.143
MRPS31 (UniProt Q92665) -0.066
NME7 (UniProt Q9Y5B8) -0.248
NME2P1 (UniProt O60361) 0.078
OTUD6B (UniProt Q8N6M0) -0.055
NDUFA4 (UniProt O00483) -0.017
NUP160 (UniProt Q12769) -0.025
MTHFS (UniProt P49914) -0.12
NELFB isoform 2 (UniProt Q8WX92) -0.025
NISCH (UniProt Q9Y2I1) -0.032
MRPS16 (UniProt Q9Y3D3) -0.097
NCAPH (UniProt Q15003) -0.096
NELFA (UniProt Q9H3P2) -0.028
MSH3 (UniProt P20585) -0.045
NEU1 (UniProt Q99519) -0.047
NUCKS1 (UniProt Q9H1E3) -0.002
NMRAL1 (UniProt Q9HBL8) 0.037
MTOR (UniProt P42345) -0.03
NAA11 (UniProt Q9BSU3) 0.167
MRPS22 (UniProt P82650) -0.101
NOSIP (UniProt Q9Y314) -0.249
NR2C2AP isoform 2 (UniProt Q86WQ0) -0.013
OSTC (UniProt Q9NRP0) 0.088
MRPS6 (UniProt P82932) -0.093
MKRN2 (UniProt Q9H000) 0.061
OTUD4 (UniProt Q01804) 0.04
MSH2 (UniProt P43246) -0.059
MINK1 (UniProt Q8N4C8) -0.008
MIS12 (UniProt Q9H081) -0.016
NA, A0A096LPI6 0.035
MMS19 isoform 8 (UniProt Q96T76) -0.01
